The source made the active and inactive calls. How the source made its calls: active means hit-call score of the fitted dose curve at least 0.9, where 1 is the maximum; inactive means score below 0.9.
Experiments:
Details in all cases: mRNA level, 48 h; actives raise or lower the signal
[1] = read-out: Broad substrate specificity ATP-binding cassette transporter ABCG2 (Homo sapiens) (UniProt Q9UNQ0); assay: LTEA_HepaRG_ABCG2: Life Technologies and Expression Analysis (LTEA) Assay for ABC Transporter (ABCG2) using HepaRG (AID 2283465)
Procedure, shortened: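 Differentiated HepaRG cells in serum-free induction medium were exposed for 48 h, in duplicate, to eight half-log concentrations up to 100 uM in 0.5% DMSO. ABCG2 mRNA was measured by TaqMan qRT-PCR, normalized to ACTB, GAPDH and POLR2A, and fitted bidirectionally versus DMSO.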

[2] = read-out: ATP-citrate lyase (ACLY), ACLY (gene 47); assay: LTEA_HepaRG_ACLY: Life Technologies and Expression Analysis (LTEA) Assay for ATP-citrate lyase (ACLY) using HepaRG (AID 2283466)
Procedure, shortened: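 Differentiated human HepaRG cells in serum-free induction medium exposed 48 h, in duplicate, to eight half-log concentrations from 100 uM top in 0.5% DMSO; ACLY mRNA measured by qRT-PCR, normalized to ACTB, GAPDH, POLR2A, fitted bidirectionally versus DMSO.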

[3] = read-out: Peroxisomal acyl-coenzyme A oxidase 1 (ACOX1) gene, ACOX1 (gene 51); assay: LTEA_HepaRG_ACOX1: Life Technologies and Expression Analysis (LTEA) Assay for Peroxisomal acyl-coenzyme A oxidase 1 (ACOX1) gene using HepaRG (AID 2283467)
Procedure, shortened: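 Differentiated human HepaRG cells were exposed in duplicate for 48 h in serum-free induction medium to eight half-log concentrations up to 100 uM in 0.5% DMSO. ACOX1 mRNA was then quantified by TaqMan qRT-PCR, normalized to ACTB, GAPDH and POLR2A.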

[4] = read-out: Alkaline Phosphatase, Placental (ALPP) gene, ALPP (gene 250); assay: LTEA_HepaRG_ALPP: Life Technologies and Expression Analysis (LTEA) Assay for Alkaline Phosphatase, Placental (ALPP) gene using HepaRG (AID 2283468)
Procedure, shortened: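 HepaRG cells plated 48 h, then exposed in duplicate for 48 h in serum-free induction medium to 8-point half-log series from 100 uM in 0.5% DMSO. ALPP mRNA by TaqMan qRT-PCR, normalized to ACTB/GAPDH/POLR2A; bidirectional fit versus DMSO.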

[5] = read-out: Bcl-2 (BAD) gene, BAD (gene 572); assay: LTEA_HepaRG_BAD: Life Technologies and Expression Analysis (LTEA) Assay for Bcl-2 (BAD) gene using HepaRG (AID 2283469)
Procedure, shortened: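 Differentiated human HepaRG cells in serum-free induction medium were exposed in duplicate for 48 h to eight concentrations (top 100 uM, half-log steps, 0.5% DMSO). BAD mRNA was quantified by qRT-PCR normalised to ACTB, GAPDH and POLR2A, with bidirectional fitting versus DMSO.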

[6] = read-out: Bcl-2 (BAX) gene, BAX (gene 581); assay: LTEA_HepaRG_BAX: Life Technologies and Expression Analysis (LTEA) Assay for Bcl-2 (BAX) gene using HepaRG (AID 2283470)
Procedure, shortened: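 Differentiated HepaRG cells exposed 48 h in serum-free induction medium, eight half-log concentrations from 100 uM, in duplicate, 0.5% DMSO vehicle. BAX mRNA by TaqMan qRT-PCR, normalised to ACTB, GAPDH and POLR2A.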

[7] = read-out: adenosine kinase (ADK) gene, ADK (gene 132); assay: LTEA_HepaRG_ADK: Life Technologies and Expression Analysis (LTEA) Assay for adenosine kinase (ADK) gene using HepaRG (AID 2283471)
Procedure, shortened: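 Read-out is ADK transcript level measured by qRT-PCR and normalised to three housekeeping genes. Cells are human HepaRG, dosed for 48 h at up to 100 uM in 0.5% DMSO. Gain or loss of signal is fitted against DMSO controls.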

[8] = read-out: Alpha-fetoprotein (AFP) gene, AFP (gene 174); assay: LTEA_HepaRG_AFP: Life Technologies and Expression Analysis (LTEA) Assay for Alpha-fetoprotein (AFP) gene using HepaRG (AID 2283472)
Procedure, shortened: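 Differentiated human HepaRG cells exposed 48 h in serum-free induction medium, 8-point half-log series from 100 uM in 0.5% DMSO, duplicate. AFP mRNA by qRT-PCR, normalized to ACTB, GAPDH, POLR2A; bidirectional fit vs DMSO.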

BCL2L11 (gene 10018) = assay: LTEA_HepaRG_BCL2L11: Life Technologies and Expression Analysis (LTEA) Assay for Bcl-2 (BCL2L11) gene using HepaRG (AID 2283473)
Procedure, shortened: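 Differentiated human HepaRG cells were exposed 48 h in serum-free induction medium to eight half-log concentrations up to 100 uM in 0.5% DMSO, in duplicate. BCL2L11 mRNA was quantified by TaqMan qRT-PCR, normalized to ACTB, GAPDH and POLR2A; induction or repression fitted versus DMSO.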

[9] = read-out: Apolipoprotein A-V (APOA5) gene, APOA5 (gene 116519); assay: LTEA_HepaRG_APOA5: Life Technologies and Expression Analysis (LTEA) Assay for Apolipoprotein A-V (APOA5) gene using HepaRG (AID 2283474)
Procedure, shortened: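 Differentiated HepaRG cells in serum-free induction medium, exposed 48 h in duplicate to eight half-log concentrations topping at 100 uM (0.5% DMSO). APOA5 mRNA by Fluidigm TaqMan qRT-PCR, normalized to ACTB, GAPDH and POLR2A; bidirectional fit versus DMSO.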

[10] = read-out: Apoptosis regulator Bcl-2 (Homo sapiens) (UniProt P10415); assay: LTEA_HepaRG_BCL2: Life Technologies and Expression Analysis (LTEA) Assay for Bcl-2 gene using HepaRG (AID 2283475)
Procedure, shortened: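 Differentiated human HepaRG cells in serum-free induction medium exposed 48 h, in duplicate, to 8-point half-log series from 100 uM in 0.5% DMSO. BCL2 mRNA by qRT-PCR (TaqMan/Fluidigm), normalized to ACTB, GAPDH, POLR2A; bidirectional fit against DMSO.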

[11] = read-out: Bcl-2 (BID) gene, BID (gene 637); assay: LTEA_HepaRG_BID: Life Technologies and Expression Analysis (LTEA) Assay for Bcl-2 (BID) gene using HepaRG (AID 2283476)
Procedure, shortened: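 Gene expression by qRT-PCR in HepaRG cells after 48 h exposure, duplicate wells, eight half-log concentrations topping at 100 uM in 0.5% DMSO. Normalized to ACTB, GAPDH, POLR2A; bidirectional fitting relative to DMSO.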

Caspase-3 (Homo sapiens) = Caspase-3 (Homo sapiens) (UniProt P42574); assay: LTEA_HepaRG_CASP3: Life Technologies and Expression Analysis (LTEA) Assay for cysteine-aspartic acid protease (CASP3) using HepaRG (AID 2283477)
Sequence of Caspase-3 (Homo sapiens) (P42574 whole entry, looked up): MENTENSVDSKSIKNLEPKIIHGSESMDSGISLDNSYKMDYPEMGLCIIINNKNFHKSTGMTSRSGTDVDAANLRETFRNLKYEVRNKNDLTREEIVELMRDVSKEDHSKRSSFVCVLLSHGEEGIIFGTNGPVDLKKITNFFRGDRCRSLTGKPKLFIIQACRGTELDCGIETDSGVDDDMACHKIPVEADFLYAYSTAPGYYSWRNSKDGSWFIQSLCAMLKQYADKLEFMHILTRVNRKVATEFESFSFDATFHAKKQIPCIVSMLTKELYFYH
Procedure, shortened: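 Differentiated HepaRG cells, plated 48 h, were treated in duplicate in serum-free induction medium for 48 h with eight half-log concentrations up to 100 uM in 0.5% DMSO. CASP3 mRNA measured by qRT-PCR, normalized to ACTB, GAPDH, POLR2A.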

[12] = read-out: Cytochrome P450 (CYP24A1), CYP24A1 (gene 1591); assay: LTEA_HepaRG_CYP24A1: Life Technologies and Expression Analysis (LTEA) Assay for Cytochrome P450 (CYP24A1) using HepaRG (AID 2283478)
Procedure, shortened: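 HepaRG cells plated 48 h, then exposed in duplicate in serum-free induction medium for 48 h to 8-point half-log series from 100 uM in 0.5% DMSO. CYP24A1 mRNA by Fluidigm qRT-PCR, normalized to ACTB, GAPDH, POLR2A; bidirectional fit versus DMSO.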

[13] = read-out: cysteine-aspartic acid protease (CASP8), CASP8 (gene 841); assay: LTEA_HepaRG_CASP8: Life Technologies and Expression Analysis (LTEA) Assay for cysteine-aspartic acid protease (CASP8) using HepaRG (AID 2283480)
Procedure, shortened: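 Differentiated human HepaRG cells, plated 48 h then switched to serum-free induction medium, were exposed in duplicate for 48 h to 8 half-log concentrations up to 100 uM in 0.5% DMSO. CASP8 mRNA was quantified by qRT-PCR, normalized to ACTB/GAPDH/POLR2A.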

[14] = read-out: Cytochrome P450 (CYP2B6), CYP2B6 (gene 1555); assay: LTEA_HepaRG_CYP2B6: Life Technologies and Expression Analysis (LTEA) Assay for Cytochrome P450 (CYP2B6) using HepaRG (AID 2283481)
Procedure, shortened: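 Differentiated human HepaRG cells in serum-free induction medium, dosed in duplicate for 48 h over 8 half-log concentrations topping at 100 uM (0.5% DMSO). CYP2B6 mRNA measured by TaqMan qRT-PCR, normalized to ACTB, GAPDH, POLR2A; bidirectional fit versus DMSO.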

[15] = read-out: Cytochrome P450 2C19 (Homo sapiens) (UniProt P33261); assay: LTEA_HepaRG_CYP2C19: Life Technologies and Expression Analysis (LTEA) Assay for CYP2C19 using HepaRG (AID 2283482)
Procedure, shortened: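 Differentiated HepaRG cells in serum-free induction medium exposed 48 h in duplicate, 8 concentrations from 100 uM by half-log steps in 0.5% DMSO. CYP2C19 mRNA measured by TaqMan qRT-PCR, normalized to ACTB, GAPDH, POLR2A. Bidirectional fit versus DMSO.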

CYP2C8 (gene 1558) = assay: LTEA_HepaRG_CYP2C8: Life Technologies and Expression Analysis (LTEA) Assay for CYP2C8 using HepaRG (AID 2283483)
Procedure, shortened: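 Differentiated human HepaRG cells were exposed for 48 h in serum-free induction medium to eight half-log concentrations up to 100 uM in 0.5% DMSO, in duplicate. CYP2C8 mRNA was measured by TaqMan qRT-PCR, normalized to ACTB, GAPDH and POLR2A, and fitted bidirectionally against DMSO.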

[16] = read-out: Cytochrome P450 (CYP1A2), CYP1A2 (gene 1544); assay: LTEA_HepaRG_CYP1A2: Life Technologies and Expression Analysis (LTEA) Assay for Cytochrome P450 (CYP1A2) using HepaRG (AID 2283479)
Procedure, shortened: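 Differentiated human HepaRG cells in serum-free induction medium exposed 48 hours in duplicate to 8 half-log concentrations from 100 uM, 0.5% DMSO. CYP1A2 mRNA quantified by qRT-PCR, normalized to ACTB, GAPDH and POLR2A; bidirectional fitting versus DMSO.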

Measured: AC50

Sequence of Apoptosis regulator Bcl-2 (Homo sapiens) (P10415 whole entry, looked up): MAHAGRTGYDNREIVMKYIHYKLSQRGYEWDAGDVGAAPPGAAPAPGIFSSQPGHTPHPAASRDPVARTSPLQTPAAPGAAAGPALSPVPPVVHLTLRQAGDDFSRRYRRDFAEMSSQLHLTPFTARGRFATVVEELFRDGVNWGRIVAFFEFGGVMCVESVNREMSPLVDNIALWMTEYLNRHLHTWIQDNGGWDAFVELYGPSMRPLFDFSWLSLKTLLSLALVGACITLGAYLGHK
Sequence of Cytochrome P450 2C19 (Homo sapiens) (P33261 whole entry, looked up): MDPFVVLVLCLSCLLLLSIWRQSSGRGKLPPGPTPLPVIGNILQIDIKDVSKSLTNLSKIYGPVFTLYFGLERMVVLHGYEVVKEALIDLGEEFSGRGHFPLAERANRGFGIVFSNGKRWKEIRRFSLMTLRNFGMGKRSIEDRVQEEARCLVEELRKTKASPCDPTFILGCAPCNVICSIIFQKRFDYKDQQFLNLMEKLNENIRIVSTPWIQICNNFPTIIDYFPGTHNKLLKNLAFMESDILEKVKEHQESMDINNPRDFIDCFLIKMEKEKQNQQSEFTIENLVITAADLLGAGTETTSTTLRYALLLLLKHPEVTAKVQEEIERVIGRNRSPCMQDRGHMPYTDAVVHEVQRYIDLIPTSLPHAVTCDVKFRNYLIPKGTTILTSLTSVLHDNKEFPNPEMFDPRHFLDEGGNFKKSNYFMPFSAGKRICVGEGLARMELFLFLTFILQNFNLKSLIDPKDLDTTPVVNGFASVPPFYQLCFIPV
Sequence of Broad substrate specificity ATP-binding cassette transporter ABCG2 (Homo sapiens) (Q9UNQ0 whole entry, looked up): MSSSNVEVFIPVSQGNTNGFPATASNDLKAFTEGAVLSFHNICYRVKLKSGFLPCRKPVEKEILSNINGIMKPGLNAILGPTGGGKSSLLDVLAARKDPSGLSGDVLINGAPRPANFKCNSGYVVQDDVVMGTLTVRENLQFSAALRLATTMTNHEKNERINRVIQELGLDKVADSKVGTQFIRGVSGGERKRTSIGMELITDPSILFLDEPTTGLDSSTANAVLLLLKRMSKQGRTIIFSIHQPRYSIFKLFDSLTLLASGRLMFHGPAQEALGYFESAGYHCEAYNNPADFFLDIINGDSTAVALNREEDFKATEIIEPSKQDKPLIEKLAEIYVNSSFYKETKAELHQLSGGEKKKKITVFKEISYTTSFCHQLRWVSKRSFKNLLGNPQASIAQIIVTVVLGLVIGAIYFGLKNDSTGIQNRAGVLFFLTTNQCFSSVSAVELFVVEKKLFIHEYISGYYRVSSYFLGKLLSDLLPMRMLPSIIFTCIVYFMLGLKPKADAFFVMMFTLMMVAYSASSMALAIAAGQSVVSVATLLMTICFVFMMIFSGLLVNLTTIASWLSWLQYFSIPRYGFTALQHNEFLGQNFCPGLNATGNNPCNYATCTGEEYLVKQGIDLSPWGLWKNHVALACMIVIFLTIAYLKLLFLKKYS

O=C(O)Cc1cc(I)c(Oc2ccc(O)c(I)c2)c(I)c1
inactive: [2] | [5] | [7] | BCL2L11 (gene 10018) | [11] | Caspase-3 (Homo sapiens) | [12] | [13] | CYP2C8 (gene 1558)
active: [1] 73.1 µM | [3] 86 µM | [4] 76.9 µM | [6] 87.2 µM | [8] 74.7 µM | [9] 84.9 µM | [10] 84 µM | [14] 93.8 µM | [15] 93.1 µM

O=C(O)Cn1c(=O)n(Cc2ccc(Br)cc2F)c(=O)c2ccc(Cl)cc21
active: [14] 32.7 µM | [15] 13 µM | CYP2C8 (gene 1558) 17 µM
inactive: [1] | [2] | [3] | [4] | [5] | [6] | [7] | [8] | BCL2L11 (gene 10018) | [9] | [10] | Caspase-3 (Homo sapiens) | [12] | [16] | [13]

COc1ccc2cc(S(=O)(=O)N[C@H](CC(=O)N[C@H](Cc3ccc(CN4[C@H](C)CCC[C@@H]4C)cc3)C(=O)N(C)C(C)C)c3ccc4c(c3)OCO4)ccc2c1
active: [3] 20.3 µM | [6] 81.8 µM | [7] 13.3 µM | BCL2L11 (gene 10018) 84.9 µM | Caspase-3 (Homo sapiens) 19.4 µM | [16] 7.93 µM | [13] 25.1 µM | [14] 11.5 µM | [15] 23.7 µM
inactive: [1] | [2] | [5] | [8] | [9] | [10] | [12] | CYP2C8 (gene 1558)

Cc1cccc2ccccc12
inactive: [1] | [2] | [3] | [5] | [6] | [7] | [8] | BCL2L11 (gene 10018) | [9] | [10] | Caspase-3 (Homo sapiens) | [12] | [13] | [14] | [15] | CYP2C8 (gene 1558)

CCCCCCCCOC(=O)c1cc(O)c(O)c(O)c1
inactive: [1] | [2] | [3] | [5] | [6] | [7] | [8] | BCL2L11 (gene 10018) | [9] | [10] | [11] | Caspase-3 (Homo sapiens) | [12] | [13] | [14] | [15] | CYP2C8 (gene 1558)

CCCC(=O)OCCC(C)C
inactive: [1] | [2] | [3] | [4] | [5] | [6] | [7] | [8] | BCL2L11 (gene 10018) | [9] | [10] | Caspase-3 (Homo sapiens) | [12] | [13] | [14] | [15] | CYP2C8 (gene 1558)

O=C(OCCCCCCOC(=O)c1ccccc1)c1ccccc1
inactive: [1] | [2] | [3] | [5] | [6] | [7] | [8] | BCL2L11 (gene 10018) | [9] | [10] | [11] | Caspase-3 (Homo sapiens) | [12] | [13] | [14] | [15] | CYP2C8 (gene 1558)

Source: PubChem BioAssay (EPA / NIEHS)
